What follows are compounds tested against AMP-activated protein kinase, AMPK (Homo sapiens) (UniProt P54646+O43741+P54619+Q9UGJ0+Q9Y478+Q13131+Q9UGI9) (assay: AMP-dependent Kinase enzyme assay. An in vitro enzyme assay that detects ADP turnover that is directly proportional to AMPK activity. This uses naive AMPK that is activated during the assay with MK-8722). Settings: 30 µM.
Type: functional
Parameters: scale not given: direction of the effect not stated beside the values

| SMILES | Percent Effect |
| --- | --- |
| Cc1c(Br)cccc1NC(=O)N(C)CCO | -2.37% |
| O=C1CN(C(=O)c2cc3ccc(Br)cc3[nH]2)CCN1 | 91% |
| Cc1nc(CNC(=O)c2cc(COc3ccccc3)[nH]n2)n[nH]1 | 7.31% |
| CC(O)c1cnn(-c2ccccc2)c1 (stereo not given) | 12.6% |
| CC1(C)O[C@@](C)([C@H]2CC3(CCN(c4ncccn4)CC3)CO2)CC[C@@H]1O | 7.88% |
| COCC1CCN(C(C(=O)O)c2c(F)cccc2OC(C)C)CC1 (stereo not given) | 5.46% |
| O=C(NCc1ccnc(OCC2CC2)c1)C1Cc2ccccc2O1 (stereo not given) | -4.29% |
| CNc1nc(C(=O)N2CCCC(COc3ccc(F)cc3)C2)cs1 (stereo not given) | 63.7% |
| CCC(C)Oc1ccc(CNCCNS(C)(=O)=O)cc1Cl (stereo not given) | 5% |
| CCC(C)c1csc(NC(=O)Cc2csc(-c3nnc[nH]3)n2)n1 (stereo not given) | 10.5% |
| O=C(c1cccnc1)N1CCC(Oc2cccc(C(F)(F)F)c2)CC1 | -1.51% |
| COc1c(C)cnc(CN2CCn3c(nnc3C(C)C)C2)c1C | 22% |
| Cc1ccccc1[C@@H]1CN(CCOCCO)C[C@H]1C(=O)O | -1.24% |
| COc1ccsc1C(=O)NC1CCN(c2ccc(C#N)cc2)CC1 | 13.5% |
| c1ccc(C2Cn3ccnc3CN2Cc2ncc[nH]2)cc1 (stereo not given) | 11.3% |
| CN([C@@H]1CC[C@@H](N2CCCC2)[C@@H]1O)S(=O)(=O)c1ccccc1 | -6.19% |
| Cc1cc(N2Cc3cnn(CCO)c3C2)nc(-c2ccccc2O)n1 | 28.4% |
| CCn1c(C2CCNCC2)nn(CCn2ccc(C)n2)c1=O | 5.45% |
| CC(C#N)NS(=O)(=O)c1cccc(C(C)C)c1 (stereo not given) | 0.482% |
| CC(CCc1ncnn1Cc1cccc(Cl)c1)N1CCCC1 (stereo not given) | 7.16% |

Source: ChEMBL document CHEMBL3988442, “University of Dundee, Small-Polar-MMV Screening Library” (2021)
